Rows were chosen to be rich in hits. Some 12% of all compounds tested hit in one or more screens of this group.
Sfp inh: inhibitors of Bacillus subtilis Sfp phosphopantetheinyl transferase | actives 3.5% (n = 310,000) | Q9F4F7 | Potency, µM, actives largely listed as inhibitors | Biochemical Sfp PPTase activity, qHTS;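 further: the enzyme is Sfp with the accession as filed and its product quenches rhodamine fluorescence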
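Fluorescence-quenching assay with 15 nM Sfp, 5 uM rhodamine-CoA and 12.5 uM BHQ-2-labelled ybbR peptide in pH 7.6 Hepes/MgCl2 buffer. Enzyme was pre-incubated with compound for 15 min at room temperature. Rate was taken from the 30-min fluorescence change (525/598 nm).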
RORgamma inh: blocks mouse ROR gamma transcriptional activity; actives 5.4% (n = 310,000); Drosophila S2 Gal4-RORgamma UAS-luciferase reporter, 20 h; Potency, µM (titrated, usually from 53.6 µM), most hits filed as inhibitors; further: nearly all actives have a fitted effect of over 60% in size
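Luciferase reporter read in Schneider cells carrying Gal4-RORγ (mouse) and UAS-Photinus luciferase; cells given compound 1 h before 700 uM copper sulfate induction, then incubated 20 h at ambient temperature.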
ALDH1A1 inh: ALDH1A1 (human) enzyme inhibition; actives 7.3% (n = 220,000); Purified ALDH1A1, NADH fluorescence, propionaldehyde substrate; AID 1030; Potency, µM (highest dose often 75.3 µM), hits mostly inhibitors; P00352; active means well fitted inhibition curve with a large enough effect, not every such curve was filed as active; inconclusive means small, poorly fitted or top-dose-only effect, or another doubt; inactive means no such curve, though single readings can be large or run the other way
Target sequence (P00352 whole entry, looked up): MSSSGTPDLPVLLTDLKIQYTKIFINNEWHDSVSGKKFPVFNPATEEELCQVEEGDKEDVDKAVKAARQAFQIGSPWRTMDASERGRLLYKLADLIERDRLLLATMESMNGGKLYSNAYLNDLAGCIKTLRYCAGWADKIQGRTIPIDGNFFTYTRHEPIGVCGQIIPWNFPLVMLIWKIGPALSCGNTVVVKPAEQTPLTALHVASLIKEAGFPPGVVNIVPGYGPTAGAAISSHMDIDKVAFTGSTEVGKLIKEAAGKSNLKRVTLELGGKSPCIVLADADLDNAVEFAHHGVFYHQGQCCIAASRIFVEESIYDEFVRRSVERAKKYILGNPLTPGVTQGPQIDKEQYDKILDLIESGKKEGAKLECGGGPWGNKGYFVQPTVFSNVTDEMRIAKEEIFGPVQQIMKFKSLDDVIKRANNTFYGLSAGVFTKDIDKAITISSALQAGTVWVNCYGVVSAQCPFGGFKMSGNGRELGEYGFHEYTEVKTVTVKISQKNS
PLK1 PBD inh: PLK1 (human) polo-box domain binding inhibition | Potency, µM, most hits filed as inhibitors | Plk1 PBD binding of FITC phosphopeptide, fluorescence polarization | actives 2.8% (n = 360,000); further: series mostly up to about 57 µM; nearly all actives have a fitted effect of over 65% in size
VP16 counter: Gal4-VP16 reporter inhibition counter-screen; Drosophila S2 Gal4-VP16 UAS-luciferase, luminescence, 20 h; Potency, µM (highest dose often 53.6 µM), most hits filed as inhibitors; actives 3.5% (n = 310,000); AID 2546;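 further: Gal4-VP16 expression switched on by copper sulfate through the metallothionein promoter; nearly all actives have a fitted effect of over 50% in size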
Each line names hits and unclear results; the compound was inactive in the other large screens; ! = not active in a repeat. Unless noted, the call rests on the fitted dose curve; in most records, active means well fitted curve in the direction sought with a large enough effect; inconclusive means small, poorly fitted or top-dose-only effect, or another doubt; inactive means no such curve, though single readings can be large; an effect the other way counts as inactive or inconclusive.

CCOc1ccc(-c2n[nH]c(C)c2Oc2ccccc2OC)c(O)c1	RORgamma inh 2.2µM, VP16 counter 2.5µM
Cc1cccnc1NC(=S)NCc1ccco1	Sfp inh 16µM, RORgamma inh 2µM, ALDH1A1 inh 13µM, VP16 counter inconclusive
Cc1c(NC(=O)C(C)OC(=O)/C=C/c2ccc(OC(F)F)cc2)c(=O)n(-c2ccccc2)n1C (stereo not drawn)	none (no result: Sfp inh, RORgamma inh, ALDH1A1 inh, VP16 counter)
O=C(/C=C/c1ccco1)NC(=S)Nc1ccc(N2CCOCC2)c(Cl)c1	RORgamma inh 1.8µM
CCCOc1ccc(C(=O)C(c2ccccc2)N2CCOCC2)cc1 (stereo not drawn)	ALDH1A1 inh 13µM
N#CCc1ccccc1[N+](=O)[O-]	ALDH1A1 inh 25µM (no result: Sfp inh, PLK1 PBD inh)
CC(C)C[C@@H]1NC(=O)[C@H](Cc2ccc(O)cc2)NC(=O)[C@H](CCC(N)=O)NC(=O)c2cc([N+](=O)[O-])cc(I)c2NCC[C@@H](C(N)=O)NC1=O	ALDH1A1 inh 3.98µM (no result: PLK1 PBD inh)
COC(CNC(=O)CCc1c(C)nc2c(-c3ccc(F)cc3)c(C)nn2c1C)OC	PLK1 PBD inh 30µM
CN(C)CCNC(=O)/C(=C/c1ccc(-c2ccc(Cl)cc2)o1)NC(=O)c1ccccc1	RORgamma inh inconclusive, VP16 counter inconclusive
CCNC(=S)NNC(=O)c1cc(-c2cccc(OC)c2)nc2ccccc12	RORgamma inh 2.2µM, VP16 counter 13µM
CCCCN1C(=O)C(=Nc2cccc3cnccc23)c2ccccc21	ALDH1A1 inh 0.63µM
C=CCCC(=O)N1C[C@H]2CON(C)[C@H]2C[C@H]1c1ccc(-n2ccnc2)cc1	none (no result: Sfp inh, RORgamma inh, ALDH1A1 inh, VP16 counter)
O=C(C1CCCN(S(=O)(=O)c2cnc[nH]2)C1)N(CCc1ccccc1)Cc1ccccc1 (stereo not drawn)	ALDH1A1 inh 11µM
O=[N+]([O-])c1ccc(-c2cnc(NO)nc2)cc1	Sfp inh 56.2µM, RORgamma inh inconclusive, ALDH1A1 inh inconclusive, VP16 counter inconclusive
CCCOc1ccccc1-c1nc2n[nH]nc2c(=O)[nH]1	ALDH1A1 inh 20µM!
Cc1cc(C=C2C(=O)c3ccccc3C2=O)c(C)n1-c1ccc(C(=O)O)cc1	Sfp inh inconclusive, ALDH1A1 inh 5.62µM
COc1cc(/C=C(/C#N)C(=O)Nc2ccccc2)ccc1OCc1ccc(C(=O)O)cc1	ALDH1A1 inh 22µM, PLK1 PBD inh inconclusive
CC(=O)OC1CC[C@@]2(C)C(=CC[C@H]3[C@@H]4CC[C@H](C(C)=O)[C@@]4(C)CC[C@@H]32)C1 (stereo partly drawn)	none (no result: ALDH1A1 inh, PLK1 PBD inh)
CC(C)(N=NC(C)(C)C1=NCCN1)C1=NCCN1	none (no result: Sfp inh, RORgamma inh, PLK1 PBD inh, VP16 counter)
O=C1NCCCC2c3c(cc(Br)c(O)c3Br)OC12N1CCOCC1 (stereo not drawn)	Sfp inh inconclusive, ALDH1A1 inh 3.2µM, PLK1 PBD inh inconclusive
Cc1ccc(OC(C)C(=O)Nc2ccccc2C(=O)NCc2cccnc2)cc1C (stereo not drawn)	none (no result: ALDH1A1 inh)
O=c1[nH]c(=O)n(C2CC(O)C(CO)O2)cc1F (stereo not drawn)	none (no result: PLK1 PBD inh)
c1ccc(-c2nc3ccccc3[nH]2)nc1	Sfp inh inconclusive, RORgamma inh 5.6µM, VP16 counter 6.3µM
NC1CCN(c2nc3c(cc2F)c(=O)c(C(=O)O)cn3-c2ccc(F)cc2F)C1 (stereo not drawn)	PLK1 PBD inh 26.7µM (no result: ALDH1A1 inh)
Cc1ccsc1/C=C(\C#N)C(=O)NCc1ccco1	RORgamma inh inconclusive
NC(=S)NNc1cccc2cccnc12	Sfp inh 3.2µM, ALDH1A1 inh 3.5µM, PLK1 PBD inh inconclusive
CC(C)CNC(C(=O)Nc1ccc([N+](=O)[O-])cc1Br)c1ccccc1 (stereo not drawn)	Sfp inh inconclusive, ALDH1A1 inh 3.5µM
COc1ccc(C2C(C#N)=C(N)OC3=C2C(=O)CC(C)(C)C3)cc1Cn1nc(C)c([N+](=O)[O-])c1C (stereo not drawn)	none
COc1cccc(NC(=O)CN(C)S(=O)(=O)c2ccc3[nH]c(=O)oc3c2)c1	none (no result: ALDH1A1 inh)
Cc1ccc(-n2nc(-c3cccs3)cc2C(=O)NCC2CCCO2)c(C)c1 (stereo not drawn)	Sfp inh inconclusive, RORgamma inh inconclusive, ALDH1A1 inh 20µM, PLK1 PBD inh inconclusive, VP16 counter inconclusive
O=C1CC[C@](CCc2nc3ccccc3[nH]2)(c2ccccc2)C(=O)N1	none (no result: Sfp inh, RORgamma inh, PLK1 PBD inh, VP16 counter)
CC(Oc1ccccc1)C(=O)Nc1ccc(S(=O)(=O)N2CCN(C)CC2)cc1 (stereo not drawn)	none (no result: Sfp inh, RORgamma inh, ALDH1A1 inh, VP16 counter)
O=C(Nc1ccc(Cl)cc1)N1N=CCC1c1ccccc1 (stereo not drawn)	VP16 counter inconclusive (no result: ALDH1A1 inh)
COc1ccc(N(C)C(=O)CCS(=O)(=O)c2cccc3nonc23)c(OC)c1	ALDH1A1 inh 13µM
COc1cccc(C=Nc2cccnc2)c1O	RORgamma inh inconclusive (no result: PLK1 PBD inh)
CCOC(=S)NC(=O)c1sc2ccccc2c1Cl	Sfp inh 45µM, RORgamma inh 1.3µM, ALDH1A1 inh 0.35µM, PLK1 PBD inh inconclusive, VP16 counter 5.6µM
COc1ccccc1-n1c(-c2ccc(Cl)cc2)c[nH]c1=S	RORgamma inh 2.8µM, ALDH1A1 inh inconclusive, VP16 counter 7.1µM
CCN(Cc1ccccc1)C(=O)CS(=O)(=O)c1ccccc1	none
COc1ccc(C(=O)Nc2ccc3oc(-c4cccc(F)c4)nc3c2)cc1OC	ALDH1A1 inh inconclusive
CC1(C(=O)NS(=O)(=O)c2ccc3c(c2)CCO3)CCN1C(=O)CCC1CCCC1 (stereo not drawn)	none (no result: Sfp inh, RORgamma inh, ALDH1A1 inh, VP16 counter)
O=C(NCc1ccccc1)C12CN(Cc3ccccc3)CC1C(c1cccc([N+](=O)[O-])c1)=NO2 (stereo not drawn)	ALDH1A1 inh inconclusive
Cc1ccc2nc(N3C(=O)CNC3=S)sc2c1	RORgamma inh 1µM, VP16 counter 3.5µM
O=C(O)CNC(=O)c1ccc(CO)o1	ALDH1A1 inh inconclusive (no result: Sfp inh, PLK1 PBD inh)
Cc1cccc2sc(N(CCCN(C)C)C(=O)c3ccc(S(=O)(=O)N4CCc5ccccc5C4)cc3)nc12	RORgamma inh inconclusive, VP16 counter 11µM (no result: ALDH1A1 inh)
Cc1ccc(CSc2nc3ccccc3c(=O)n2CCCC(=O)NCc2ccco2)cc1	Sfp inh 25µM
CC1CCCCN1C(=O)CNCc1ccc(F)cc1 (stereo not drawn)	none (no result: ALDH1A1 inh)
Nc1nc(-c2ccco2)nn1S(=O)(=O)c1ccccc1	ALDH1A1 inh inconclusive
COc1ccccc1C(=O)NC(=S)N1CCc2ccccc21	RORgamma inh inconclusive, ALDH1A1 inh 14µM, VP16 counter inconclusive
CCN(CC)c1ccc(/C=N/NC(=O)CN2CCCc3ccccc32)cc1	RORgamma inh inconclusive, ALDH1A1 inh inconclusive, VP16 counter inconclusive
O=[N+]([O-])c1cc2ccccc2c(O)c1O	PLK1 PBD inh 5.3µM (no result: Sfp inh, RORgamma inh, ALDH1A1 inh, VP16 counter)
Cc1cccc(NC(=O)CN2C(=O)S/C(=C\c3ccc(O)c([N+](=O)[O-])c3)C2=O)c1	ALDH1A1 inh inconclusive
CCN1C(=O)c2ccccc2S(=O)c2ccc(C(=O)N3CCN(C(=O)c4ccco4)CC3)cc21 (stereo not drawn)	ALDH1A1 inh 8.9µM
CCN(Cc1nc2ccccc2c(=O)[nH]1)C(=O)c1cc2c(s1)CCCCC2	none (no result: Sfp inh, RORgamma inh, ALDH1A1 inh, VP16 counter)
COc1ccccc1-c1cnc(C(O)c2ccc(Cl)cc2C)[nH]1 (stereo not drawn)	none (no result: Sfp inh, RORgamma inh, ALDH1A1 inh, VP16 counter)
CC(C)CN1CCC(=O)N(C(CSc2ccc(Br)cc2)Cc2ccccc2)CC1 (stereo not drawn)	RORgamma inh inconclusive (no result: ALDH1A1 inh, PLK1 PBD inh)
COc1ccccc1/C=C1\SC(=S)N(C(C(=O)O)c2ccccc2)C1=O (stereo not drawn)	Sfp inh 56µM, PLK1 PBD inh 24µM (no result: ALDH1A1 inh)
Cc1onc(-c2ccccc2)c1CNS(=O)(=O)c1ccccc1[N+](=O)[O-]	ALDH1A1 inh 12.6µM
CCc1ccc(NC(=O)c2cnn3ccccc23)cc1	RORgamma inh 13µM, VP16 counter inconclusive

Screening results (PubChem BioAssay)
